From PubChem BioAssay (Tox21)
Inconclusive results are not listed. Active and inactive are the calls of the source. Unless noted, the call rests on the fitted dose curve; in most records, active means well fitted curve in the direction sought with a large enough effect in the repeat runs; inconclusive means weak or mixed curves; inactive means no such curve, though single readings can be large; an effect the other way counts as inactive or inconclusive.

Experiments:
[1] = qHTS assay to identify aromatase inhibitors - cell viability counter screen (AID 743084);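 further: cells stimulated with testosterone during compound exposure; nearly all actives have a fitted effect of over 55% in size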
[2] = biological target: Aryl hydrocarbon receptor (Homo sapiens) (UniProt P35869); test: qHTS assay to identify small molecule that activate the aryl hydrocarbon receptor (AhR) signaling pathway (AID 743085);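 further: HG2L7.5c1 human HepG2 liver cells with stably integrated DRE-driven firefly reporter; series mostly up to about 70 µM; nearly all actives have a fitted effect of over 15% in size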
In short: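 HepG2 cells stably carrying a 20-DRE firefly luciferase reporter (HG2L7.5c1) treated with compound for 24 hr at 37C. Luciferase read by ONE-Glo luminescence, with CellTiter-Fluor viability read first.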

[3] = biological target: Peroxisome proliferator-activated receptor gamma (Homo sapiens) (UniProt P37231); test: qHTS assay to identify small molecule agonists of the peroxisome proliferator-activated receptor gamma (PPARg) signaling pathway (AID 743094; active means well fitted activation curve with a large enough effect in the signal ratio in the repeat runs, not every such curve was filed as active; the % refers to the signal ratio)
In short: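 Quantitative HTS agonist mode: stable HEK293H line with UAS-beta-lactamase reporter under PPARg control, 17 h compound exposure at 37C, fluorescence after 1 h FRET substrate loading at room temperature.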

[4] = biological target: Peroxisome proliferator-activated receptor gamma (Homo sapiens) (UniProt P37231); test: qHTS assay to identify small molecule antagonists of the peroxisome proliferator-activated receptor gamma (PPARg) signaling pathway (AID 743191; calls by dose curve; further: series mostly up to about 63 µM; nearly all actives have a fitted effect of over 30% in size)
In short: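 GeneBLAzer PPARg UAS-bla HEK293H cells, 5 h post-plating, exposed to compounds 17 h at 37C. LiveBLAzer B/G FRET substrate added for 1 h at room temperature; beta-lactamase reporter read by fluorescence intensity.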

[5] = qHTS assay to identify small molecule antagonists of the peroxisome proliferator-activated receptor gamma (PPARg) signaling pathway - cell viability counter screen (AID 743194); further: nearly all actives have a fitted effect of over 55% in size
In short: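 Cytotoxicity counter screen in PPARg-bla HEK293H cells, same wells as reporter assay. Compounds plus 50 nM rosiglitazone (final) for 17 h at 37 C, then viability read by CellTiter-Glo luminescence.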

[6] = qHTS assay for small molecule agonists of the antioxidant response element (ARE) signaling pathway - cell viability counter screen (AID 743203; calls by dose curve; further: nearly all actives have a fitted effect of over 55% in size)
In short: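 Seeded at 2,000 cells/well, ARE-bla HepG2 cells were incubated 5 hrs before compound addition. After 16 hrs of treatment at 37C with 5% CO2, CellTiter-Glo reagent was added and luminescence read 30 min later.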

[7] = qHTS assay for small molecule activators of the heat shock response signaling pathway - cell viability counter screen (AID 743209); further: nearly all actives have a fitted effect of over 50% in size
In short: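 First, HSE-bla HeLa cells were seeded at 1500 cells/well and kept overnight at 37 C. Next, compounds were pinned in and incubated 5 h. After the FRET substrate step, CellTiter-Glo was added and luminescence read 30 min later.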

[8] = qHTS assay for small molecule activators of the heat shock response signaling pathway (AID 743210; active means well fitted activation curve with a large enough effect in the signal ratio in the repeat runs, with a control signal flat, not every such curve was filed as active; the % refers to the signal ratio; further: series mostly up to about 63 µM)
In short: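 HSE-bla HeLa cells (beta-lactamase reporter under heat shock response elements), plated overnight, then exposed to compounds 5 h at 37 C; LiveBLAzer B/G FRET substrate added, 2.5 h at room temperature, fluorescence intensity read.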

[9] = qHTS assay to identify small molecule agonists of the peroxisome proliferator-activated receptor delta (PPARd) signaling pathway - cell viability counter screen (AID 743211); further: nearly all actives have a fitted effect of over 55% in size
In short: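 PPARd-bla HEK293H cells (3000/well) were pre-incubated 5 h at 37 C, then exposed to compound for 17 h at 37 C. After 2 h with LiveBLAzer substrate, CellTiter-Glo was added to the same wells; luminescence read after 30 min at room temperature.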

[10] = biological target: Peroxisome proliferator-activated receptor delta (Homo sapiens) (UniProt Q03181); test: qHTS assay to identify small molecule agonists of the peroxisome proliferator-activated receptor delta (PPARd) signaling pathway (AID 743212; calls by dose curve)
In short: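 GeneBLAzer UAS-bla HEK293H cells carrying a PPARδ construct were exposed to compounds at 37 °C. Beta-lactamase activity was read by FRET fluorescence after 2 h at room temperature with LiveBLAzer B/G substrate.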

[11] = qHTS assay to identify small molecule antagonists of the peroxisome proliferator-activated receptor delta (PPARd) signaling pathway - cell viability counter screen (AID 743213); further: nearly all actives have a fitted effect of over 50% in size
In short: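 PPARd-bla HEK293H cells were treated with compounds plus agonist L165041 (300 nM final) for 17 h at 37 C. Viability was then read in the same wells by CellTiter-Glo luminescence after 30 min at room temperature.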

[12] = biological target: Peroxisome proliferator-activated receptor delta (Homo sapiens) (UniProt Q03181); test: qHTS assay to identify small molecule antagonists of the peroxisome proliferator-activated receptor delta (PPARd) signaling pathway (AID 743215; active means well fitted inhibition curve with a large enough effect in the signal ratio in the repeat runs, not every such curve was filed as active; the % refers to the signal ratio;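 further: cells stimulated with agonist L165041 at 300 nM final during compound exposure; series mostly up to about 62 µM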)
In short: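 Inhibition of L165041-driven (300 nM final) PPARd signaling is scored in HEK293H UAS-bla cells. Exposure lasts 17 h at 37 C; beta-lactamase activity is then read by FRET substrate fluorescence after 2 h at room temperature.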

[13] = qHTS assay to identify small molecule agonists of the farnesoid-X-receptor (FXR) signaling pathway - cell viability counter screen (AID 743218); further: nearly all actives have a fitted effect of over 45% in size
In short: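 Cytotoxicity counter-screen run in parallel, same wells: FXR-UAS-bla HEK 293T cells dosed 16 h at 37 C, viability read by CellTiter-Glo luminescence after 30 min at room temperature.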

[14] = qHTS assay to identify small molecule antagonists of the farnesoid-X-receptor (FXR) signaling pathway - cell viability counter screen (AID 743221; active means well fitted cell-killing curve with a large enough effect in the repeat runs, not every such curve was filed as active; further: nearly all actives have a fitted effect of over 50% in size)
In short: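 GeneBLAzer FXR-UAS-bla HEK 293T cells, compound plus chenodeoxycholic acid (50 uM final), 16 h at 37 C. CellTiter-Glo added to the same wells after the beta-lactamase read; luminescence read after 30 min at room temperature as viability.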

[15] = qHTS assay for small molecule agonists of the antioxidant response element (ARE) signaling pathway (AID 743202; active means well fitted activation curve with a large enough effect in the signal ratio in the repeat runs, not every such curve was filed as active; the % refers to the signal ratio)
In short: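 ARE-bla HepG2 cells (beta-lactamase reporter under the antioxidant response element), plated 5 hours, then exposed to compounds 16 hours at 37 C. LiveBLAzer B/G FRET substrate added for 2 hours at room temperature; fluorescence intensity read.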

[16] = qHTS assay to identify small molecule that activate the aryl hydrocarbon receptor (AhR) signaling pathway - cell viability counter screen (AID 743086);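 further: HepG2 liver cells carrying the AhR DRE luciferase reporter; series mostly up to about 70 µM; nearly all actives have a fitted effect of over 45% in size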
In short: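 HepG2-AhR-luc (HG2L7.5c1) cells, 4000/well, treated 24 h at 37 C with compound; viability measured as CellTiter-Fluor fluorescence after 30 min in the same wells as the luciferase read.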

[17] = biological target: Vitamin D3 receptor (Homo sapiens) (UniProt P11473); test: qHTS assay to identify small molecule agonists of the vitamin D receptor (VDR) signaling pathway (AID 743222; calls by dose curve)
In short: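 Quantitative HTS agonist-mode screen: compounds in DMSO were pin-transferred onto VDR-bla cells and incubated 16 h at 37C, 5% CO2. Reporter activity was detected with LiveBLAzer B/G FRET substrate after 2 h at room temperature.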

[18] = biological target: Vitamin D3 receptor (Homo sapiens) (UniProt P11473); test: qHTS assay to identify small molecule antagonists of the vitamin D receptor (VDR) signaling pathway (AID 743223; active means well fitted inhibition curve with a large enough effect in the signal ratio in the repeat runs, not every such curve was filed as active; the % refers to the signal ratio)
In short: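 VDR-bla cells were treated with compound plus 3 nM final 1alpha,25-dihydroxyvitamin D3 for 16 h at 37C. Beta-lactamase reporter read by B/G FRET substrate fluorescence after 2 h at room temperature. qHTS format.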

[19] = biological target: Bile acid receptor (Homo sapiens) (UniProt Q96RI1); test: qHTS assay to identify small molecule agonists of the farnesoid-X-receptor (FXR) signaling pathway (AID 743220; active means well fitted activation curve with a large enough effect in the signal ratio in the repeat runs, not every such curve was filed as active; the % refers to the signal ratio)
In short: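 Beta-lactamase reporter under UAS control in GeneBLAzer FXR HEK 293T cells (5000/well) measured with LiveBLAzer FRET substrate after 2 h at room temperature. Compound exposure lasted 16 h at 37C.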

[20] = biological target: Bile acid receptor (Homo sapiens) (UniProt Q96RI1); test: qHTS assay to identify small molecule antagonists of the farnesoid-X-receptor (FXR) signaling pathway (AID 743217; active means well fitted inhibition curve with a large enough effect in the signal ratio in the repeat runs, not every such curve was filed as active; the % refers to the signal ratio)
In short: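 Antagonist mode against 50 uM (final) chenodeoxycholic acid stimulation in FXR-bla HEK 293T cells, 16 h at 37 °C. Inhibition detected as reduced beta-lactamase activity via LiveBLAzer B/G FRET fluorescence after 2 h at room temperature.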

Measured: Potency

Sequence of Bile acid receptor (Homo sapiens) (Q96RI1 whole entry, looked up): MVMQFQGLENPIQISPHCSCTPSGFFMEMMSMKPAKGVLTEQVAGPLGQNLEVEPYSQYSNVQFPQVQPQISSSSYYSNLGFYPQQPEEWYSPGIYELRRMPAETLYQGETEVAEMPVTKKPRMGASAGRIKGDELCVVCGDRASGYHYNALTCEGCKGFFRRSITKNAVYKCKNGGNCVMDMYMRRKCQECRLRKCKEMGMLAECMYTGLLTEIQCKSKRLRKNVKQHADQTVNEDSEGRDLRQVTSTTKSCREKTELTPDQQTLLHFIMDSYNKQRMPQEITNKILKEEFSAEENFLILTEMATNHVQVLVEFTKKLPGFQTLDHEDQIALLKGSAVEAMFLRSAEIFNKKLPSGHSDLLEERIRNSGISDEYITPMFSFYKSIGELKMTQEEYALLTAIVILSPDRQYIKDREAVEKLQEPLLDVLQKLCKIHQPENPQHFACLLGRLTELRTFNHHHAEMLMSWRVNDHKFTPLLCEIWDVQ
Sequence of Aryl hydrocarbon receptor (Homo sapiens) (P35869 whole entry, looked up): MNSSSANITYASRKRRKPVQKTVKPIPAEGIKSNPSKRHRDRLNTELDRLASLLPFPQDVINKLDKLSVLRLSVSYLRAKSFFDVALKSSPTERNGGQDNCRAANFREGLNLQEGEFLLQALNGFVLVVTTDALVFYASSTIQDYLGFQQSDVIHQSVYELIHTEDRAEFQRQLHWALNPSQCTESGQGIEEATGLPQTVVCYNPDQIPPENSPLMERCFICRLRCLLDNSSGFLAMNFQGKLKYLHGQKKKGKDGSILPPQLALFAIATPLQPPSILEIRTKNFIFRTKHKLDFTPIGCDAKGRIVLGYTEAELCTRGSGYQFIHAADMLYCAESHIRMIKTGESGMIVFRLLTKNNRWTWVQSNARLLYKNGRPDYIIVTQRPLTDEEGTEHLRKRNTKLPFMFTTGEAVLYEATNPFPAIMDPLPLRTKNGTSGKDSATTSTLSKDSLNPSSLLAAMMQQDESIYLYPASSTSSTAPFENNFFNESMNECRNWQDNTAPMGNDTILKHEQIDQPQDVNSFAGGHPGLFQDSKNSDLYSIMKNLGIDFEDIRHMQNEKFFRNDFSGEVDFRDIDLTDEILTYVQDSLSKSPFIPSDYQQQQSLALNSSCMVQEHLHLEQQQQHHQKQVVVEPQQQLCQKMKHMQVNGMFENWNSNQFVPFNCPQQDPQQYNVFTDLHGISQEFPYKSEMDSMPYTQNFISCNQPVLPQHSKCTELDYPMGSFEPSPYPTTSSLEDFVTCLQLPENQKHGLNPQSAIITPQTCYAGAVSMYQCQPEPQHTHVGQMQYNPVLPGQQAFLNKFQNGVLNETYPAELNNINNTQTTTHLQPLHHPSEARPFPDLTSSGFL
Sequence of Peroxisome proliferator-activated receptor delta (Homo sapiens) (Q03181 whole entry, looked up): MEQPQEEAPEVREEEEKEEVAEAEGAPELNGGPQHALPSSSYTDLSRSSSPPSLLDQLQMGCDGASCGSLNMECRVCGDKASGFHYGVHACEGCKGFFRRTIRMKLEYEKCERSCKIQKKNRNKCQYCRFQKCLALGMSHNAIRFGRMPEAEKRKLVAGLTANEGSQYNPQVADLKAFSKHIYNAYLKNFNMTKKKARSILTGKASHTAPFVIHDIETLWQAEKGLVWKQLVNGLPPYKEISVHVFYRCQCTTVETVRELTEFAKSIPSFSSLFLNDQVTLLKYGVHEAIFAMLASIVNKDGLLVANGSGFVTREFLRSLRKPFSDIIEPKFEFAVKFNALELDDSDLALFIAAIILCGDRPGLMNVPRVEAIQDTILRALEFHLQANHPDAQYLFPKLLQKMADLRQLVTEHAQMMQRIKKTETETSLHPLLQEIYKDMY
Sequence of Vitamin D3 receptor (Homo sapiens) (P11473 whole entry, looked up): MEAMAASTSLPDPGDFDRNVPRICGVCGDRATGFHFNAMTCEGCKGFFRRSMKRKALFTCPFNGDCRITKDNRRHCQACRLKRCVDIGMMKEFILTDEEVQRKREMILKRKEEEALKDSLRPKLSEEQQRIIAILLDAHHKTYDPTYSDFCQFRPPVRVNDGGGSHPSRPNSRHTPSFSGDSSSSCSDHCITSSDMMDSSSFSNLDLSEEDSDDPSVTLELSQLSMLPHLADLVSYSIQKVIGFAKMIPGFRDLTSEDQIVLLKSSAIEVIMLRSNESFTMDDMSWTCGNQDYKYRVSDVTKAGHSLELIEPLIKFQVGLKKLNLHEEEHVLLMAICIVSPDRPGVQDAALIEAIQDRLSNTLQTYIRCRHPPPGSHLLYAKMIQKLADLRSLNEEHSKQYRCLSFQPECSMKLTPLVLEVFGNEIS
Sequence of Peroxisome proliferator-activated receptor gamma (Homo sapiens) (P37231 whole entry, looked up): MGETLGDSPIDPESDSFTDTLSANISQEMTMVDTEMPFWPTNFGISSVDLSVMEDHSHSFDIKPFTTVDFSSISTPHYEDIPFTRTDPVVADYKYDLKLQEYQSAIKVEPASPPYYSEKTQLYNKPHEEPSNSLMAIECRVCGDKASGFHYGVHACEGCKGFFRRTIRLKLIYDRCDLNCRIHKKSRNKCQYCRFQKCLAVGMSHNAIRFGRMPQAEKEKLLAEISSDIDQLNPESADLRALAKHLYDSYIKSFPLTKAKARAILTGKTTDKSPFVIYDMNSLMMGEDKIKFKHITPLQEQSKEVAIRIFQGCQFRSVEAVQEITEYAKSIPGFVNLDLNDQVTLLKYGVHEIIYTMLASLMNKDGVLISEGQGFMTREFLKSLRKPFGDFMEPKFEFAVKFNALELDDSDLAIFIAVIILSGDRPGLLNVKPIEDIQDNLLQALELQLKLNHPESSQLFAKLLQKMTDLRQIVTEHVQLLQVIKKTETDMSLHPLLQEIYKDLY

COc1cc(C(=O)NCc2ccc(OCCN(C)C)cc2)cc(OC)c1OC
not listed: [15] | [16] | [17] | [18] | [19] | [20]
inactive: all other assays above

C=C[Si](OC(C)=O)(OC(C)=O)OC(C)=O
inactive: [1] | [2] | [3] | [4] | [5] | [15] | [6] | [7] | [9] | [10] | [13]

Nc1ccccn1
not listed: [3] | [4] | [10] | [11] | [12] | [15] | [19] | [20]
inactive: all other assays above

CCOC(=O)CCC(=O)OCC
not listed: [8] | [16] | [17] | [19] | [20]
inactive: all other assays above

CCCOC(=O)CC
not listed: [6] | [13] | [16] | [18] | [19] | [20]
inactive: all other assays above

Cc1ccccc1N=C(N)N=C(N)N
not listed: [3] | [4] | [7] | [13] | [18] | [19] | [20]
inactive: all other assays above

c1ccc(Cc2ccccc2)cc1
not listed: [10] | [11] | [12] | [16] | [18] | [20]
inactive: all other assays above

C=COC(=O)C(C)(CC)CCC(C)C (configuration not stated)
not listed: [5] | [14] | [16] | [18] | [20]
inactive: all other assays above

CN(C)[C@@H]1C(=O)C(C(=O)NCN2CCCC2)=C(O)[C@@]2(O)C(=O)C3=C(O)c4c(O)cccc4[C@@](C)(O)C3C[C@@H]12 (some centres not stated)
not listed: [10] | [12] | [16] | [18] | [19] | [20]
inactive: all other assays above

CC(C)(C)c1ccc(-c2ccc(C(C)(C)C)cc2)cc1
not listed: [3] | [4] | [8] | [17] | [18] | [20]
inactive: all other assays above

C=C(C)C(=O)OCCOCCOCCOCCOC(=O)C(=C)C
not listed: [3] | [4] | [5] | [6] | [10] | [12] | [15] | [20]
inactive: all other assays above

CC(C)NNC(=O)c1ccncc1
not listed: [2] | [11] | [14] | [15] | [19] | [20]
inactive: all other assays above

CCCCS(=O)(=O)N[C@@H](Cc1ccc(OCCCCC2CCNCC2)cc1)C(=O)O
not listed: [2] | [8] | [11] | [17] | [18] | [19] | [20]
inactive: all other assays above

NCCCC[C@H](N[C@@H](CCc1ccccc1)C(=O)O)C(=O)N1CCC[C@H]1C(=O)O
not listed: [3] | [7] | [8] | [10] | [12] | [16] | [17] | [18]
inactive: all other assays above

CCOc1ccc2nc(S(N)(=O)=O)sc2c1
inactive: [1] | [16] | [3] | [5] | [8] | [9] | [12] | [13] | [14] | [17] | [18]

CCCCN1C=CN(C)C1
not listed: [3] | [14] | [16] | [19] | [20]
inactive: all other assays above

CCOC(=O)c1ccccc1
not listed: [2] | [7] | [16] | [19] | [20]
inactive: all other assays above

CN1C(C)(C)CC(O)CC1(C)C
not listed: [2] | [4] | [11] | [20]
inactive: all other assays above

Nc1ccn([C@@H]2O[C@H](CO)[C@@H](O)C2(F)F)c(=O)n1
not listed: [3] | [4] | [11] | [12] | [15] | [16] | [20]
inactive: all other assays above

CN(C)C(=O)Oc1cccc([N+](C)(C)C)c1
not listed: [3] | [4] | [7] | [13] | [16]
inactive: all other assays above
